Inconclusive results are not listed. A call without a number means that no potency is given here. The source made the active and inactive calls. Calls follow the shape of the dose curve; as a rule, active = well fitted curve in the direction sought with a large enough effect; inconclusive = small, poorly fitted or top-dose-only effect, or another doubt; inactive = no such curve, though single readings can be large; an effect the other way counts as inactive or inconclusive.
target: Glutathione peroxidase 1 (Homo sapiens) (UniProt P07203); test: Primary qHTS Assay for Inhibitors of Recombinant Selenoprotein Glutathione Peroxidase 1 (GPX1) (AID 1845191); settings: recombinant GPX1, GR-coupled NADPH fluorescence, 15 min; series mostly up to 48.8 µM; also: nearly all actives have a fitted effect of over 65% in size
Sequence (P07203 whole entry, looked up): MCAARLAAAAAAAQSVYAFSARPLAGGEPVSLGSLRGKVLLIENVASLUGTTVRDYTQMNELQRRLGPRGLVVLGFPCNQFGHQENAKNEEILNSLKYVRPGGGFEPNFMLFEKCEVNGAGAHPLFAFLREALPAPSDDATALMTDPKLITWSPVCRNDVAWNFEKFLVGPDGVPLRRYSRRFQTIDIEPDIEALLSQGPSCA
Method in brief: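 NADPH consumption tracked by fluorescence at 340/450 nm between t=0 and t=15 min, room temperature. Final mix: 10 nM GPX1, 100 nM glutathione reductase, 1 mM GSH, 0.5 mM NADPH, 0.5 mM cumene hydroperoxide, 0.01% BSA; 30 min compound–enzyme preincubation.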

Structure (SMILES) | Potency
Cc1cccc(-c2nn(C(=S)Nc3ccccc3)cc2-c2ccnc3ccccc23)n1 | inactive
COc1ccc(COc2cc3oc(=O)c4cc(C(C)O)ccc4c3cc2OC)cc1 (centres undefined) | inactive
Cc1c(C)c2c(c(C)c1O)CCC(C)(COc1ccc(CC3SC(=O)NC3=O)cc1)O2 (centres undefined) | inactive

target: Phospholipid hydroperoxide glutathione peroxidase GPX4 (Homo sapiens) (UniProt P36969); test: Primary qHTS Assay for Inhibitors of Recombinant Selenoprotein Glutathione Peroxidase 4 (GPX4) (AID 1845192); settings: recombinant GPX4, GR-coupled NADPH fluorescence, 15 min; series mostly up to 50 µM; also: nearly all actives have a fitted effect of over 65% in size; also: potency is read from the fitted curve at half-maximal effect
Sequence (P36969 whole entry, looked up): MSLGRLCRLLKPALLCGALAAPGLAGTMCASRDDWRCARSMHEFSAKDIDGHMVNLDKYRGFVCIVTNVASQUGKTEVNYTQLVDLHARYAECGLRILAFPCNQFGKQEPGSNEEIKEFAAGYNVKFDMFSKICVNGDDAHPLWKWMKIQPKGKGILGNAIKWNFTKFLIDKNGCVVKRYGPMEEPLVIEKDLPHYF
Method in brief: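 NADPH consumption followed by fluorescence at 340/450 nm, t=0 and after 15 min at room temperature. Reaction started with cumene hydroperoxide (0.5 mM final) after 30 min compound–GPX4 preincubation; final 200 nM GPX4, 100 nM GR, 1 mM GSH, 0.5 mM NADPH.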

Structure (SMILES) | Potency | outcome
Fc1ccc(Cl)cc1-c1nc(Nc2ccncc2)c2nccnc2n1 | inactive | –
COCCNCCCn1c(C(=O)CF)c(-c2ccc(C)cc2)c2c(N)ncnc21 | inactive | –
Cc1ccc(-n2nc(C(C)(C)C)cc2NC(=O)Nc2ccc(OCCN3CCOCC3)c3ccccc23)cc1 | inactive | –
O=C1CCCC2=C1C(c1[nH]ncc1Cl)N=C(Nc1nc3ccccc3o1)N2 (centres undefined) | inactive | –
Cc1ccc(NC(=O)c2cccc(C(C)(C)C#N)c2)cc1Nc1ccc2ncn(C)c(=O)c2c1 | inactive | –
COc1ccc2c3n(c(=NC(=O)c4cccnc4)nc2c1OC)CCN3 | – | inactive [at 4.52 µM]
c1ccc(-c2nn3c(c2-c2ccnc4cc(OCCN5CCOCC5)ccc24)CCC3)nc1 | inactive | –
COc1ccc(C2=N[C@H](c3ccc(Cl)cc3)[C@H](c3ccc(Cl)cc3)N2C(=O)N2CCNC(=O)C2)c(OC(C)C)c1 | inactive | –
CN[C@@H](C)C(=O)N[C@H]1CCCC[C@H]2CC[C@@H](C(=O)N[C@@H](c3ccccc3)c3cn(CCCCc4ccc(CCCCn5cc([C@@H](NC(=O)[C@@H]6CC[C@@H]7CCCC[C@H](NC(=O)[C@H](C)NC)C(=O)N76)c6ccccc6)nn5)cc4)nn3)N2C1=O | inactive | –
CCC(C)(C)C(=O)O[C@H]1C[C@@H](C)C=C2C=C[C@H](C)[C@H](CC[C@@H]3C[C@@H](O)CC(=O)O3)[C@H]21 | inactive | –
O=C(C1CC1)N1CC[C@@H](Cn2c(-c3ccc(-c4ccc5occc5c4)cc3)nc3cnccc32)C1 | 22.7 µM (active) | –
OCCC#Cc1nc(-c2ccc(F)cc2)c(-c2ccncc2)n1CCCc1ccccc1 | inactive | –
CCC(=O)N[C@H]1CC[C@H](C(=O)N(C)c2ccc(-c3nc4ccccc4o3)cc2)C1 | inactive | –
CC(c1cc2ccccc2s1)N(O)C(N)=O (centres undefined) | inactive | –
N#Cc1ccc(C(c2ccc(C#N)cc2)n2cncn2)cc1 | inactive | –
Cc1c(C)c2c(c(C)c1O)CCC(C)(COc1ccc(CC3SC(=O)NC3=O)cc1)O2 (centres undefined) | inactive | –

target: Luciferin 4-monooxygenase (Photinus pyralis) (UniProt P08659); test: Primary firefly luciferase (FLuc) qHTS assay for identification of artifact compounds. (AID 1845220); settings: purified firefly luciferase, luminescence, 5 min; series mostly up to 54.1 µM; also: nearly all actives have a fitted effect of over 60% in size
Method in brief: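 Cell-free, 1536-well qHTS. Buffer pH 7.6 with 0.01% Tween-20 and 0.05% BSA; 10 uM D-luciferin, 10 uM ATP; 10 nM P. pyralis luciferase; luminescence after 5 min.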

Structure (SMILES) | Potency
O=C1CCCC2=C1C(c1[nH]ncc1Cl)N=C(Nc1nc3ccccc3o1)N2 (centres undefined) | inactive
COc1ccccc1[C@H](c1cccc2ccccc12)[C@@](C)(C#N)C(=O)N1CCC(c2cccc(C(F)(F)F)c2)CC1 | inactive
N#CC[C@H](C1CCCC1)n1cc(-c2ncnc3[nH]ccc23)cn1 | inactive
S=C(NCc1ccc2c(c1)OCO2)N1CCN(c2ncnc3c2oc2ccccc23)CC1 | inactive
COc1ccc(CCN2CCN(CCCc3ccccc3)CC2)cc1OC | inactive
CCOc1cc(C(=O)Nc2ccc(Cl)c(-c3nc4ccccc4[nH]3)c2)cc(OCC)c1OCC | inactive
COc1nc(-c2ccc3c(c2)OCO3)n(-c2ccc(NC(=O)CSc3ccccc3)cc2)n1 | inactive
CCCc1nn(C)c2c(=O)[nH]c(-c3cc(S(=O)(=O)N4CCN(C)CC4)ccc3OCC)nc12 | inactive
CCc1cc(Nc2nccc(-c3c(-c4ccc(OC)c(C(=O)Nc5c(F)cccc5F)c4)nc4ccccn34)n2)c(OC)cc1N1CCC(N2CCN(S(C)(=O)=O)CC2)CC1 | inactive

tested on: not listed separately; test: Primary fluorescence-based thiol-reactive (MSTI) qHTS assay for identification of artifact compounds. (AID 1845221); settings: MSTI thiol-reactivity probe, 1 h; series mostly up to 53.8 µM;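 also: thiol-reactive compounds lower the probe fluorescence signal; nearly all actives have a fitted effect of over 65% in size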
Method in brief: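 First, 4 uM MSTI in 2% DMSO/PBS pH 7.4 was dispensed; next, compounds were added; then plates sat 1 h at room temperature without light. Finally, emission at 598 nm was recorded.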

Structure (SMILES) | Potency
O=C1CCCC2=C1C(c1[nH]ncc1Cl)N=C(Nc1nc3ccccc3o1)N2 (centres undefined) | inactive
COc1nc(-c2ccc3c(c2)OCO3)n(-c2ccc(NC(=O)CSc3ccccc3)cc2)n1 | inactive
CCCc1nn(C)c2c(=O)[nH]c(-c3cc(S(=O)(=O)N4CCN(C)CC4)ccc3OCC)nc12 | inactive

tested on: Nanoluciferase (engineered Oplophorus gracilirostris luciferase); test: Primary Nanoluciferase (NLuc) qHTS assay for identification of artifact compounds. (AID 1845222); settings: NLuc-conditioned medium, Nano-Glo luminescence, 5 min; series mostly up to 54.1 µM
Method in brief: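 Compounds are pinned into diluted (1:55) conditioned medium of NLuc-expressing S16 cells and held 15 min at room temperature protected from light. Nano-Glo substrate follows, and luminescence is read 5 min later.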

Structure (SMILES) | outcome
O=C1CCCC2=C1C(c1[nH]ncc1Cl)N=C(Nc1nc3ccccc3o1)N2 (centres undefined) | inactive
COc1ccccc1[C@H](c1cccc2ccccc12)[C@@](C)(C#N)C(=O)N1CCC(c2cccc(C(F)(F)F)c2)CC1 | inactive
N#CC[C@H](C1CCCC1)n1cc(-c2ncnc3[nH]ccc23)cn1 | inactive
S=C(NCc1ccc2c(c1)OCO2)N1CCN(c2ncnc3c2oc2ccccc23)CC1 | inactive
COc1ccc(CCN2CCN(CCCc3ccccc3)CC2)cc1OC | inactive
CCOc1cc(C(=O)Nc2ccc(Cl)c(-c3nc4ccccc4[nH]3)c2)cc(OCC)c1OCC | inactive
COc1nc(-c2ccc3c(c2)OCO3)n(-c2ccc(NC(=O)CSc3ccccc3)cc2)n1 | inactive
CCCc1nn(C)c2c(=O)[nH]c(-c3cc(S(=O)(=O)N4CCN(C)CC4)ccc3OCC)nc12 | inactive
CCc1cc(Nc2nccc(-c3c(-c4ccc(OC)c(C(=O)Nc5c(F)cccc5F)c4)nc4ccccn34)n2)c(OC)cc1N1CCC(N2CCN(S(C)(=O)=O)CC2)CC1 | inactive

tested on: not listed separately; test: Primary redox qHTS assay for identification of artifact compounds. (AID 1845223); settings: Amplex Red/HRP redox cycling with DTT, fluorescence; series mostly up to 53.8 µM
Method in brief: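 Redox-cycling detection via DTT (250 uM final) oxidation coupled to Amplex Red (25 uM)/HRP (250 mU/mL) in HBSS. 15 min preincubation plus 30 min after DTT, room temperature. Ex/Em 525/598 nm; 4-parameter Hill fit against DMSO and 10 uM DA3003.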

Structure (SMILES) | outcome
O=C1CCCC2=C1C(c1[nH]ncc1Cl)N=C(Nc1nc3ccccc3o1)N2 (centres undefined) | inactive
COc1ccccc1[C@H](c1cccc2ccccc12)[C@@](C)(C#N)C(=O)N1CCC(c2cccc(C(F)(F)F)c2)CC1 | inactive
N#CC[C@H](C1CCCC1)n1cc(-c2ncnc3[nH]ccc23)cn1 | inactive
S=C(NCc1ccc2c(c1)OCO2)N1CCN(c2ncnc3c2oc2ccccc23)CC1 | inactive
COc1ccc(CCN2CCN(CCCc3ccccc3)CC2)cc1OC | inactive
CCOc1cc(C(=O)Nc2ccc(Cl)c(-c3nc4ccccc4[nH]3)c2)cc(OCC)c1OCC | inactive
COc1nc(-c2ccc3c(c2)OCO3)n(-c2ccc(NC(=O)CSc3ccccc3)cc2)n1 | inactive
CCCc1nn(C)c2c(=O)[nH]c(-c3cc(S(=O)(=O)N4CCN(C)CC4)ccc3OCC)nc12 | inactive
CCc1cc(Nc2nccc(-c3c(-c4ccc(OC)c(C(=O)Nc5c(F)cccc5F)c4)nc4ccccn34)n2)c(OC)cc1N1CCC(N2CCN(S(C)(=O)=O)CC2)CC1 | inactive
